Compounds with a hit are over-represented: about 1.5% of the library has one in this group of screens.
EBV gp42 block – EBV gp42 inhibition; Q1HVG2; Fluorescence polarization binding assay, mP read-out; inhibition, % (tested at 21.74 µM); actives 0.42% (n = 220,000); in the data active means inhibition above about 50%
LANA DNA inh – KSHV C-LANA DNA binding inhibition. MBP-C-LANA/FAM-LBS DNA binding, fluorescence polarization. inhibition, % at 9 µM. actives 0.078% (n = 340,000). AID 504423;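 active means highest replicate inhibition at or above 60% at 9 µM, even if other replicates fall short; inactive means all replicates below 60% inhibition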
GLD-1 RNA inh – GLD-1-TGE RNA interaction inhibition (C. elegans). actives 0.44% (n = 320,000). inhibition, % at 5.96 µM. Q17339. AID 2280. purified GLD-1 + fluorescein TGE RNA, fluorescence polarization;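 active means percent inhibition above a per-plate cutoff, the plate mean of test compounds plus 3 SD, cut at about 30% in these data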
Keap1 Nrf2 FP – Keap1-Nrf2 (human) interaction inhibition; Q14145; Keap1 Kelch-Nrf2 peptide fluorescence polarization, 1536-well; inhibition, % at 9.4 µM; actives 0.15% (n = 340,000); in the data active means inhibition above about 12%; inconclusive means no clear call, values can overlap the other calls; inactive means below about 7.3%;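 further: human Keap1 Kelch domain with fluorescein labeled Nrf2 9mer peptide probe; higher means more block of Keap1 binding to Nrf2 peptide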
LANA-H2A inh – blocks KSHV LANA binding to histone H2A/H2B | Q9QR71 | cell-free LANA-H2A/H2B peptide, fluorescence polarization | inhibition, % (concentration not given with the values) | actives 0.6% (n = 320,000) | AID 2629; in the data active means inhibition mostly above about 10%, no sharp cut-off; inactive means mostly below about 6.7%
E coli Lon inh – inhibitors of E. coli Lon protease; AID 602123; actives 0.42% (n = 360,000); inhibition, % at 7.94 µM; purified E. coli Lon protease, fluorescence polarization; in the data active means inhibition above about 13%, passing the limit was not always enough
Numbers stand for hits; – = inactive; ? = inconclusive; · = no result shown; + = active, no number.

SMILES | EBV gp42 block | LANA DNA inh | GLD-1 RNA inh | Keap1 Nrf2 FP | LANA-H2A inh | E coli Lon inh
Nc1ncnc2c1ncn2[C@@H]1O[C@H](CNCc2cn(CC(=O)NC3CC3)c3ccccc23)[C@@H](O)[C@H]1O | · | – | – | – | – | –
O=C(CNC(=O)c1ccc(Br)cc1)NCc1cccnc1 | · | – | – | – | – | –
COc1ccc(C(CC(=O)N2CCCC2)c2c(OC)cc(OC)c3c(-c4ccccc4)cc(=O)oc23)cc1 (stereo unspecified) | 82 | – | – | – | – | –
CCCCC[C@@H](C)N1C[C@H](COCc2ccccc2)Oc2cc(N3CCC[C@H]3CO)ccc2S1(=O)=O | · | · | · | · | · | –
COc1ccc(CCNC(=O)c2cc3cc(Cl)ccc3nc2N)cc1OC | · | · | · | · | · | –
O=C(Nc1nc2c(s1)CN(Cc1ccccc1)CC2)c1cccc(S(=O)(=O)N2CCc3ccccc32)c1 | 111 | – | – | – | – | –
COc1ccc(C2C(C(=O)c3cccs3)=C(O)C(=O)N2c2nnc(C)s2)cc1OC (stereo unspecified) | 91 | – | 70 | ? | – | 38
O=C(CCSCc1ccc(Cl)cc1)NCc1cccnc1 | – | – | – | – | + | –
O=c1[nH]c2ccc(N=Cc3c(O)ccc4cc(Br)ccc34)cc2[nH]1 | 82 | – | · | – | · | –
O=C(c1cc2cc(Br)ccc2o1)N1CCN(c2ccccc2)CC1 | · | – | – | – | 16 | –
Cc1ccc(CNc2ccc3c(c2)OCO3)cc1 | – | – | – | – | – | 23.5
CCn1c(C)cc(C=C2C(=O)c3ccccc3C2=O)c1C | 107 | – | · | – | · | –
CC(=O)Nc1ccc2c3c(cccc13)C(=O)N(c1ccccc1)C2=O | – | – | – | – | – | –
O=C1c2cccc3c2[C@H](CCC3)CN1[C@@H]1CN2CCC1CC2 | · | · | – | · | – | ·
O=C(Nc1cccc2ccccc12)c1csc([C@@H]2O[C@H](CO)[C@H](O)[C@H](O)[C@H]2O)n1 | · | · | · | · | · | –
COc1ccc(CN2C(=O)CCC2(C)c2nnnn2-c2ccc3c(c2)OCCO3)cc1OC (stereo unspecified) | · | · | · | · | · | –
O=S(=O)(Nc1ccc2c(c1)OCO2)c1ccc(F)c(F)c1 | · | – | – | – | 27 | –
COc1ccc(C=C(c2nc3ccccc3s2)c2nc3ccccc3s2)cc1O | – | – | 32 | – | – | –
NC(=O)c1ccc(NC(=O)COC(=O)c2ccc(Cl)nc2)cc1 | · | – | – | – | 12.0 | –
COc1ccc(NC(=O)/C=C/c2cccc(Br)c2)cn1 | · | – | 67 | – | – | –
CN(C#N)c1nc(N2CCOCC2)nc(N2CCOCC2)n1 | · | – | – | – | 41 | –
O=c1c2ccccc2c(C=Nc2cccc(O)c2)c(O)n1-c1ccc2c(c1)OCO2 | 51 | – | – | – | – | –
C/C(=N\NC(=O)c1ccn[nH]1)c1cn(C)nc1C | – | – | – | – | – | –
CCOc1ccc(NS(=O)(=O)c2ccc(N)cc2)cc1 | – | – | – | – | – | –
Cn1c(SCC(=O)Nc2ccc(N3CCOCC3)c(Cl)c2)nnc1-c1ccccc1 | · | · | – | · | 40 | ·
SMILES | EBV gp42 block | LANA DNA inh | GLD-1 RNA inh | Keap1 Nrf2 FP | LANA-H2A inh | E coli Lon inh
Cc1noc(C)c1-c1ccc(C(=O)Nc2ccccc2)c2occc12 | · | · | · | · | · | –
Cc1ccc(C(=O)NC(=C(Cl)Cl)S(=O)(=O)c2ccccc2)cc1 | – | – | – | – | 14 | –
Cc1cc(=O)oc2cc(OCC(=O)N/N=C/c3cc([N+](=O)[O-])ccc3O)ccc12 | 92 | – | – | – | + | –
CN1CCN(c2nc(-c3ccccc3)c3cc(Cl)ccc3n2)CC1 | – | – | – | – | – | –
CNC(=O)c1c(N)sc2c1CCCCC2 | – | · | 36 | · | – | ·
CC1=C(C#N)C(=O)N(C2CCS(=O)(=O)C2)C(=O)/C1=C\c1ccc(C)o1 (stereo unspecified) | 117.9 | · | – | · | – | ·
Cc1ccc(-c2cc([C@H]3[C@@H]4C=CCC[C@@]4(C)C(=O)N3Cc3ccccc3)ccc2F)cc1 | – | – | – | – | – | –
O=C(Nc1ccnn1C1CCN(Cc2ccc(CO)o2)CC1)c1ccc2c(c1)OCO2 | · | – | – | – | – | –
NS(=O)(=O)c1ccc(NS(=O)(=O)c2ccc(NC(=O)c3ccc(-c4ccccc4)cc3)cc2)cc1 | – | – | – | – | – | –
NS(=O)(=O)c1cccc(C(=O)NC2CCSc3ccccc32)c1 (stereo unspecified) | · | – | – | – | – | –
Cc1cccc(S(=O)(=O)C(C#N)c2nc3ccccc3nc2N2CCCC2)c1 (stereo unspecified) | 92 | – | – | – | – | –
COc1ccccc1N(C)S(=O)(=O)c1ccc(C(=O)Nc2nccs2)cc1 | · | – | – | – | – | –
CC1=CC2=NC(=O)CC(C)(C(=O)N(CC(=O)NC3CCCC3)c3ccccc3C)N2C=C1 (stereo unspecified) | – | – | – | – | 11.1 | –
CCN(c1ccccc1)S(=O)(=O)c1ccc(OC)c(NC(=O)CNC)c1 | – | – | – | – | – | –
Nc1ncnc2c1ncn2[C@@H]1O[C@H](C(=O)N[C@H]2c3ccccc3C[C@H]2O)[C@@H](O)[C@H]1O | · | · | · | · | · | –
COc1cc(SC)ccc1C(=O)N1CCN(c2ccccc2OC)CC1 | – | – | – | – | – | –
O=c1[nH]c(=O)n(C2CCCO2)cc1Br (stereo unspecified) | – | – | – | – | – | –
Cc1ccc(C)n1-c1cc(S(=O)(=O)N2CCOCC2)ccc1N1CCCC1 | 96 | – | – | – | – | –
CC(=O)Nc1ccc(S(=O)(=O)N(C)CC(=O)OC2CCCCC2=O)cc1 (stereo unspecified) | · | – | – | – | 59 | –
Cc1cnc(NC(=O)c2ccc(-c3ccc([N+](=O)[O-])cc3)o2)s1 | · | – | – | – | – | –
Cn1ccnc1Sc1ccc(C(N)=O)cc1[N+](=O)[O-] | – | – | – | – | 86 | –
O=C1N=c2ccccc2=C1c1[nH]c(=S)[nH]c1O | – | – | – | – | 12 | –
O=C(CNc1ccc(F)cc1Cl)Nc1cccc(S(=O)(=O)N2CCCCC2)c1 | · | – | – | – | – | –
COc1ccccc1NC(=O)Nc1c(C)nn(C)c1C | – | – | – | – | – | –
CCOC(=O)c1c(/N=C/c2ccc(O)cc2O)sc2c1CCC2 | – | · | 33 | · | – | ·
COc1ccc(Cl)cc1NC(=O)CN(C)C(=O)CSc1ccc2c(c1)OCCO2 | · | – | – | – | – | –
C/C(O)=c1/ccc2cccc3nc(C)nc1c23 | 110.2 | – | – | – | – | –

From PubChem BioAssay
